Shown are actives, neighbours in structure and some others; about 21% of the full set was active somewhere.
Pf growth 48h: P. falciparum growth inhibition at 48 hours (one generation) | P. falciparum luciferase growth in erythrocytes, 48 h | Potency, µM (top dose mostly 28.7 µM), for the others: top-dose activity change, negative = inhibition, hits mostly inhibitors | 310,000 tested, 5.9% active; further: potency means the concentration at half of the fitted maximal effect; on the % scale 0 is the no-effect control and ±100 the full control effect
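Luminescence readout; reporter = integrated firefly luciferase in P. falciparum. RBC culture at 2% hematocrit, 0.1% parasitemia final, 37 C/5% CO2; decreased signal taken as growth inhibition.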
AMA1 RON2 block: AMA1-RON2 (P. falciparum) interaction inhibition | AlphaScreen AMA1-biotinylated RON2 peptide binding | Potency, µM (titrated, usually from 58.2 µM), for the others: at the top dose activity change, negative = inhibition, hits mostly inhibitors | 360,000 tested, 0.2% active;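 further: potency means the concentration at half of the fitted maximal effect; 0% = vehicle wells and -100% = peptide control; nearly all actives have a fitted effect of over 45% in size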
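AMA1 (3D7) with his tag at 25 nM final met compounds first, then biotinylated RON2 peptide at 25 nM; detection used donor plus acceptor beads, 10 µg/mL apiece, read by AlphaScreen after 30 min at room temperature.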
Shiga toxin inh: blocks Shiga toxin action in Vero cells; 290,000 tested, 9.2% active; Vero cells, Shiga toxin protein synthesis inhibition reporter; inhibition, % at 38.7 µM; in the data active means inhibition mostly above about 28%, no sharp cut-off; inactive means mostly below about 43%; further: 0% is about no effect
Pf growth 96h: inhibits malaria parasite growth, 96 h | Potency, µM (top dose mostly 28.7 µM), for the others: at the highest dose activity change, negative = inhibition, usual class: inhibitors | 320,000 tested, 6.9% active | P. falciparum luciferase reporter growth, 96 h | AID 504834; further: potency means the concentration at half of the fitted maximal effect; on the % scale 0 is the no-effect control and ±100 the full control effect
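Erythrocytes infected with luciferase-expressing P. falciparum were dispensed at 2% hematocrit and 0.05% parasitemia (final), then incubated with compounds 96 hours at 37 C in 5% CO2. Luminescence after detection reagent addition reported growth.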
CHX counter: affects cycloheximide protein synthesis inhibition readout, counter-screen; max response, %; 300,000 tested, 12% active; cell reporter, cycloheximide protein synthesis inhibition counterscreen; in the data active means max response mostly above about 13%, no sharp cut-off; inactive means mostly below about 14%; further: read at 38.3 µM for the half of the compounds with a filed dose; 0% is about no effect
HCV inh: inhibitors of hepatitis C virus infection; Huh7.5.1 HCVcc-Cre infection, luciferase reporter, 44 h; Potency, µM (titrated, usually from 41.8 µM), for inactives: at the top dose activity change, negative = inhibition, most hits filed as inhibitors; 340,000 tested, 3.4% active; further: potency means the concentration at half of the fitted maximal effect; on the % scale 0 is the no-effect control and ±100 the full control effect
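Antiviral activity was scored by luciferase reporter output from cells infected with HCVcc-Cre (~0.5 moi) in presence of compound, 44 h infection period, cells seeded 1,000/well 4 h prior.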
* hit, by the source's call; ? = inconclusive; . = no result shown; + = active, no number; ! = not confirmed by another sample; [ ] = another dose, or the depositor's remark. Unless noted, the call rests on the fitted dose curve; in most records, active means well fitted curve in the direction sought with a large enough effect; inconclusive means small, poorly fitted or top-dose-only effect, or another doubt; inactive means no such curve, though single readings can be large; an effect the other way counts as inactive or inconclusive.

SMILES	Pf growth 48h	AMA1 RON2 block	Shiga toxin inh	Pf growth 96h	CHX counter	HCV inh
CCC(=O)N(C)/C=C1\Sc2ccccc2C1=O	-0.8%	-18.7%	148.1*	1.4%	29.6*	10.9%
Cc1ccc(NC(=O)Cc2ccc3c(c2)OCCO3)cc1S(=O)(=O)N1CCCCC1	171.3%	-4.2%	-4.5	5.22µM*	12.4	-27.1%
O=C(c1ccc(COc2c(F)c(F)cc(F)c2F)o1)N1CCN(c2ccccc2)CC1	?	-2.5%	-3.6	-11.0%	4.9	3.1%
CCN(CC(=O)NCc1cccs1)C(=O)c1ccc(OC)c(OC)c1	0.7%	45.0%	.	15.3%	.	5.4%
Fc1ccc(-c2ccnn2-c2ccccc2)cc1	11.3%	5.3%	21.7	34.4%	14.0	-4.7%
C[C@@H](c1ccccc1)N1C[C@H](COCc2ccccc2)Oc2cc(N3CC[C@@H](O)C3)ccc2S1(=O)=O	.	-13.8%	.	.	.	.
Cc1cc(C)cc(S(=O)(=O)c2cn(C)c3cc(N4CCN(C)CC4)c(F)cc3c2=O)c1	-10.4%	-0.6%	5.1	22.4%	1.0	3.4%
Cc1cc(C)n(C(=O)CNC(=O)c2ccc(Cl)cc2Cl)n1	24.9%	-10.8%	-3.6	34.0%	9.3	5.8%
O=C(Nc1ccccc1F)N1CCc2ccccc2C1	97.6%	0.0%	83.5*	?	56.9*	2.8%
CCCN1CCC(=O)N([C@H](CN=[N+]=[N-])CC(C)C)CC1	?	14.3%	-6.0	4.65µM*	-0.5	20.2%
CCOC(=O)c1cn2nc(Oc3ccc(C#N)cc3)ccc2n1	-8.9%	13.3%	16.4	8.6%	-1.9	8.7%
C=CCS(=O)(=O)c1nc2ccccc2s1	?	-5.3%	20.5	?	44.2*	?
COc1ccc(NC(=O)CN2CCN(CC(=O)Nc3ccc(OC)cc3)CC2)cc1	-15.9%	-4.5%	-11.4	-1.7%	-0.5	12.1%
CC(=O)c1cccc(OCc2cc(C(=O)N(C)Cc3cnccn3)no2)c1	?	-2.5%	87.9*	-21.1%	51.2*	-4.5%
O=C(NCCc1ccccc1)c1coc(=O)c(Br)c1	-20.2%	16.4%	26.3	17.1%	13.8*	-3.8%
COc1ccc(C(CNC(=O)c2cc3ccccc3cc2OC)N2CCCC2)cc1 (centres undefined)	.	-4.5%	-9.7	4.15µM*	-0.7	?
O=C1NC[C@H](CCCCN2C[C@H](Cc3ccc(O)cc3)N(Cc3ccccc3)C(=O)C2=O)N(CCc2ccccc2)C1=O	.	-4.7%	.	.	.	.
COc1cccc(N2CCN(C(=O)C3CCN(S(=O)(=O)c4ccc5c(c4)CC(C)N5C(C)=O)CC3)CC2)c1 (centres undefined)	?	-2.8%	1.5	?	-1.3	11.2µM*
CCNC(=O)c1ccccc1NC(=O)C1CC(=O)N(C(C)C)C1 (centres undefined)	-24.5%	-0.2%	-6.3	-0.8%	2.3	8.4%
C=C1CCN(c2ccc(C(=O)NCc3ccc(OC)cc3)cc2[N+](=O)[O-])CC1	.	-9.1%	.	.	.	?
CCOC(=O)N1CCN(C(=O)c2cc(C)no2)CC1	.	-2.3%	-13.3	11.1%	-9.0	30.4%
CCOC(=O)c1cnc2c(C#N)cnn2c1N	25.4%	31.0%	2.4	-11.1%	-1.3	3.2%
Cc1ccc(N(C(=O)c2cnccn2)C(C(=O)NC2CCCCC2)c2ccc(O)cc2)cc1 (centres undefined)	?	-6.0%	-29.1	-23.8%	-2.8	-2.4%
CC(C)C(=O)N1CCC(CN=Cc2c(O)n(C3CCCCC3)c(=O)n(C3CCCCC3)c2=O)CC1	1.47µM*	-19.5%	25.6	-19.3%	4.2	?
CN1\C(=C/C=C/C=C/C=[N+](C)C)C(C)(C)c2ccccc21	?	22.4µM*	-7.5	?	8.2	10.3%
SMILES	Pf growth 48h	AMA1 RON2 block	Shiga toxin inh	Pf growth 96h	CHX counter	HCV inh
S=C(Nc1cccc2ccccc12)Nc1cccc2ccccc12	.	39.7%	.	.	.	-23.0%
COc1ccc(CCNC(=O)CSc2cn(Cc3ccccc3)c3ccccc23)cc1OC	?	-2.2%	-11.1	?	-4.6	11.2µM*
COc1cccc2cc(/C(C)=N/Nc3nc(-c4cc(C)ccc4C)cs3)c(=O)oc12	?	102.2%	-1.4	-0.1%	1.1	4.1%
CC1CN=C(NCc2ccccc2)S1 (centres undefined)	3.5%	16.5%	21.1	?	16.3*	-9.9%
O=C1c2cccc3c(O)ccc(c23)C(=O)N1c1ccc(Cl)cc1	.	43.2%	+	13.9%	105.1*	2.9%
CCOc1ccccc1C(=O)NC(C(=O)N(C)c1c(N)n(Cc2ccccc2)c(=O)[nH]c1=O)C(C)C (centres undefined)	.	2.4%	.	.	.	?
N=C1SCC(=O)N1c1ccccc1Cl	-7.9%	8.0%	-8.6	11.2%	-1.0	12.8%
CCN(CC)CCOc1cc2c(nn1)Oc1ccccc1N2C	13.1%	-6.7%	3.6	3.29µM*	1.7	-21.0%
Cc1ccccc1NC(=S)N/N=C/C(C)c1ccccc1 (centres undefined)	?	76.5%	2.2	?	15.5	2.9%
COc1ccc(-c2csc(Nc3cccc(C)n3)n2)cc1	146.2%	-6.4%	70.6*	?	37.9*	?
O=C(c1ccc(COc2ccc(Cl)cc2Cl)o1)N1CCCC1	16.9%	-7.6%	31.3	13.7%	33.2*	3.7%
COc1ccnc(N=CNOCc2ccc(C)cc2)c1C#N	.	-1.6%	21.9	-14.5%	-1.8	-6.1%
COc1cc(N)c2ncsc2c1	.	-2.0%	.	.	.	11.2%
CC(=O)O[C@H]1[C@H]2O[C@]23[C@@H]2CC[C@]4(O)C[C@@H](O)CC[C@]4(C)C2CC[C@]3(C)[C@H]1c1ccc(=O)oc1 (some centres undefined)	20.0%	10.9%	.	-0.6%	.	3.16µM*
CC(=O)Nc1ccc2nc(-c3ccccc3)cn2c1	246.2%	4.7%	107.1*	234.1%	40.4*	-1.3%
CCCNC(=O)C1(C)CCN(Cc2ccc(C)c3ccccc23)C1 (centres undefined)	.	-1.8%	.	.	.	.
Cc1ccc(C2(C)NC(=O)N(CC(=O)Nc3ccccc3C(=O)NC3CCCC3)C2=O)cc1 (centres undefined)	-22.7%	18.2%	.	?	.	2.6%
CCN(CC)c1ccc(/C=N/n2c(C)cc(C)cc2=O)cc1	7.38µM*	4.7%	0.6	6.8%	-2.9	-19.6%
O=C(CSc1nnc(-c2ccco2)n1Cc1ccccc1)NC(=O)NCc1ccccc1	?	22.2%	29.8	11.7µM*	-2.3	-28.9%
NC(=O)NC(=O)CSc1nnc(-c2ccco2)n1Cc1ccccc1	4.7%	0.0%	-22.2	36.2%	-6.0	5.9%
COc1cccc(CN(C)C(=O)c2cccc(S(=O)(=O)N3CCN(c4ccccc4)CC3)c2)c1OC	.	-6.7%	.	.	.	7.08µM*
COc1cccc(OCC(=O)N2CCN(C)CC2)c1	40.9%	-9.1%	52.9*	-12.2%	35.4*	12.3%
Cc1ccc(-n2c(C(C)C)nc3oc4ccccc4c(=O)c3c2=O)cc1	64.1%	29.4%	63.3*	69.3%	29.2*	-7.6%

Assay outcomes: PubChem, National Center for Advancing Translational Sciences (NCATS)
